Bioassay records deposited in PubChem BioAssay by National Center for Advancing Translational Sciences (NCATS).
BLM helicase inh = blocks DNA unwinding by human BLM helicase; P54132; AID 2528; recombinant BLM DNA unwinding, fluorescence dequenching; Potency, µM (series often up to 56.1 µM), without a hit: at the top dose activity change, negative = inhibition, hits mostly inhibitors; 350,000 tested, 0.2% active;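 also: plate controls were vehicle for no effect and no enzyme for full effect; nearly all actives have a fitted effect of over 35% in size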
RECQ1 helicase = RECQ1 (human) helicase inhibition | P46063 | RECQ1 DNA unwinding, red fluorescence kinetic read | Potency, µM (top dose mostly 57.3 µM), without a hit: at the highest dose activity, negative = inhibition, hits mostly inhibitors | 240,000 tested, 0.54% active | AID 2549;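 also: plate controls were vehicle for no effect and no enzyme for full effect; nearly all actives have a fitted effect of over 30% in size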
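50 nM RECQ1T1 preincubated 15 min with compound in Tris pH 8.0 buffer with MgCl2, DTT, Tween-20 and 2.5 ug/ml poly(dI-dC); started with 200 nM TAMRA/BHQ-2 forked duplex and 2 mM ATP. Unwinding read as fluorescence (525/598 nm), two reads 2 h apart.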
APE1 inh = APE1 (human) endonuclease inhibition; Potency, µM (series often up to 65.8 µM), for inactives: at the highest dose activity change, negative = inhibition, usual class: inhibitors; 350,000 tested, 0.35% active; recombinant APE1, TAMRA/BHQ-2 abasic DNA cleavage fluorescence;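 also: plate controls were vehicle for no effect and reference inhibitor for full effect; nearly all actives have a fitted effect of over 55% in size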
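Kinetic fluorescence read (525 ex/598 em nm, three reads 60 s apart) of AP-site incision; signal = third minus first read. Enzyme 0.75 nM, dual-labelled THF duplex 50 nM, compound preincubation 15 min RT.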
WRN helicase inh = WRN helicase (human) inhibition. Potency, µM (doses to about 114 µM), without a hit: top-dose activity change, negative = inhibition, usual class: inhibitors. Q14191. WRN helicase unwinding, fluorescent forked duplex, kinetic. 360,000 tested, 0.46% active; also: nearly all actives have a fitted effect of over 55% in size
Target sequence (Q14191 whole entry, looked up): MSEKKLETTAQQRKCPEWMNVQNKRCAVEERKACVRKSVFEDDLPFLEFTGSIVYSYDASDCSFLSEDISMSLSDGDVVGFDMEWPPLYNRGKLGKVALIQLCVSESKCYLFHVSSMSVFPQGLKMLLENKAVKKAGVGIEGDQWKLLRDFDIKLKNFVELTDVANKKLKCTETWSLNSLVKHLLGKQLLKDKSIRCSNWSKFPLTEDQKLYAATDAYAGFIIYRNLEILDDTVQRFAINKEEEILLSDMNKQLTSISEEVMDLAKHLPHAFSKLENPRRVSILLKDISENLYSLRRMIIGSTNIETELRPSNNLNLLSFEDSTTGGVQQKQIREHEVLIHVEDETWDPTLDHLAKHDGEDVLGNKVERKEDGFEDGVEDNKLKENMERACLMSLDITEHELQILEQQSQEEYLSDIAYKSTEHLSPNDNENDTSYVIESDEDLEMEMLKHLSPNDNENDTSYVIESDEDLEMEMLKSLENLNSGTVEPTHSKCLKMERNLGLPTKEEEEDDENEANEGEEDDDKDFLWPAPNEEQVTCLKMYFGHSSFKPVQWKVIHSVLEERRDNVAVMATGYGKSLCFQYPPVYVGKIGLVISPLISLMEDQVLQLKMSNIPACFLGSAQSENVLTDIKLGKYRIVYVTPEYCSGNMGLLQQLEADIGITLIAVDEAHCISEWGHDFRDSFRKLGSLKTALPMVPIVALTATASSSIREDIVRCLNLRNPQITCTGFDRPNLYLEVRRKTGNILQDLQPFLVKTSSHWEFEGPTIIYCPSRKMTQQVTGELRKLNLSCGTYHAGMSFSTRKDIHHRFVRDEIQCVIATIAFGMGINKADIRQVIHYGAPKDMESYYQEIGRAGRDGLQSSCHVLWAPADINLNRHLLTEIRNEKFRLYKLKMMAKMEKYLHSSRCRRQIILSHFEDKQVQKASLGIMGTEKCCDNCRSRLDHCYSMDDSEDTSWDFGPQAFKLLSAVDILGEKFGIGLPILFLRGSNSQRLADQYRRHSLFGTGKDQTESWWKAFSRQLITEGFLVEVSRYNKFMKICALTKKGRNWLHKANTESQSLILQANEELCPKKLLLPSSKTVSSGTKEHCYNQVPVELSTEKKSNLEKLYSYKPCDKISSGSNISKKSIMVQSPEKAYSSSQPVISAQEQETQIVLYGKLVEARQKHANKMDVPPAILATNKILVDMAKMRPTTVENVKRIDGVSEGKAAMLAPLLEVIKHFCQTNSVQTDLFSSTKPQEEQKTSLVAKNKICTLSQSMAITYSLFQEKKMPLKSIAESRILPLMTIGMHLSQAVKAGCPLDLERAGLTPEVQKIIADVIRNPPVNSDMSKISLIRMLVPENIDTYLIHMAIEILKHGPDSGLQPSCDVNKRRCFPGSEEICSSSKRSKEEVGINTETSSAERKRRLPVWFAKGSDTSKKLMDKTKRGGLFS
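Enzyme (20 nM final) and test compound sit together 15 min at room temperature before substrate addition. Substrate is a single-forked duplex oligonucleotide (100 nM) labelled with fluorophore and quencher, with 2 mM ATP; helicase unwinding raises red fluorescence, read kinetically.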
L3MBTL1 inh = blocks human L3MBTL1; AlphaScreen L3MBTL1–H3K9me1 peptide binding; Q9Y468; Potency, µM (highest dose often 57.1 µM), inactives show at the top dose activity, negative = inhibition, most hits filed as inhibitors; 230,000 tested, 0.66% active; AID 485360; also: nearly all actives have a fitted effect of over 60% in size
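AlphaScreen assay: L3MBTL1 (50 nM final) was preincubated 30 min at room temperature with biotinylated H3(1-15)K9me1 peptide (75 nM final), then 30 min with library compounds; streptavidin donor and nickel chelate acceptor beads (10 ug/mL final) added, 30 min dark.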
Starred values were filed as active, the others as inactive; i = inactive; ? = inconclusive; · = no result shown; ! = not active in a repeat; [ ] = remark or other dose. This is a sample that favours compounds with a hit; in the whole collection about 0.92% have one here. Calls follow the shape of the dose curve; as a rule, active = well fitted curve in the direction sought with a large enough effect; inconclusive = small, poorly fitted or top-dose-only effect, or another doubt; inactive = no such curve, though single readings can be large; an effect the other way counts as inactive or inconclusive. Unless noted, % is scaled to controls: 0 for no effect and ±100 for the full control effect; potency is read from the fitted curve at half-maximal effect.

SMILES	BLM helicase inh	RECQ1 helicase	APE1 inh	WRN helicase inh	L3MBTL1 inh
CCOC(=O)C1=C(c2ccccc2)N=c2sc(=Cc3cc(OC)c(OC)c(OC)c3)c(=O)n2C1c1cccs1 (stereo unspecified)	·	·	·	1%	·
CCCCCC#CCC#CCC#CCC#CCCCC(=O)O	13µM*!	1.1µM*!	2µM*!	·	?
Nc1nc(-c2ccccc2)c(N=Nc2ccccc2Cl)s1	-12%	-15%	-7%	-27%	28µM*
CO/N=C(/C)CCC(=O)OC[C@@H]1O[C@H](c2ccccc2)C=C[C@@H]1Oc1ccc(OC)cc1	0%[12.4 µM]	-6%[11.5 µM]	21%[12.4 µM]	·	·
CCOC(=O)C1Nc2ccc(C(=O)O)cc2C2C=CCC12 (stereo unspecified)	9%	·	-9%	28µM*	-8%[2.29 µM]
CC1(C)c2ssc(=S)c2-c2ccccc2N1C(=O)CSC1=NCCS1	-5%	3%	1%	-8%	14µM*
CSCC[C@H](NC(=O)CNC(=O)CNC(=O)[C@H](CO)NC(=O)[C@H](CCCNC(=N)N)NC(=O)[C@H](CO)NC(=O)[C@H](CC(C)C)NC(=O)[C@H](CC(C)C)NC(=O)CNC(=O)[C@H](C)NC(=O)[C@H](CC(C)C)NC(=O)[C@H](CCCNC(=N)N)NC(=O)[C@H](Cc1cnc[nH]1)NC(=O)[C@@H](NC(=O)[C@@H](N)C(C)C)[C@@H](C)O)C(=O)N[C@H](C(=O)N[C@@H](CCCCN)C(=O)N[C@@H](CO)C(=O)N[C@@H](CC(N)=O)C(=O)N[C@@H](Cc1ccccc1)C(=O)N[C@H](C(=O)N1CCC[C@H]1C(=O)N[C@H](C(=O)N[C@@H](CC(N)=O)C(=O)N[C@H](C(=O)NCC(=O)N[C@@H](CO)C(=O)N[C@@H](CCCCN)C(=O)N[C@@H](C)C(=O)N[C@@H](Cc1ccccc1)C(N)=O)C(C)C)[C@@H](C)O)C(C)C)C(C)C	2%	-7%	1%	·	·
Cc1ccc(CNC(=O)C(CC(C)C)NS(=O)(=O)c2ccc3c(c2)oc(=O)n3C)cc1 (stereo unspecified)	-4%	·	·	·	·
COc1ccc(N(CC(=O)NCCSCc2ccco2)S(=O)(=O)c2ccccc2)cc1	-10%	-5%	1%	-7%	-19%
COc1ccc2c(c1OC)C(Cc1ccccc1)N1CCc3cc4c(cc3C1=C2)OCO4 (stereo unspecified)	-16%	-3%	4%	·	·
Oc1ccc(CNc2cccc(C(F)(F)F)c2)c2cccnc12	·	·	11%	·	13µM*
CCN(C(=O)COC(=O)c1cc2c(s1)CCCCC2)C1CCS(=O)(=O)C1 (stereo unspecified)	-2%	·	33%	-25%	·
COc1ccc(Nc2oc(/C=C/c3ccc(OC)c(OC)c3)nc2C#N)cc1	-6%	·	·	·	·
CCCSc1nc(C)c(-c2csc(C(C#N)=C3CCCC3)n2)cc1C#N	-6%	7.9µM*	?	?	?
CCOc1ccc2c(ccc(/C=C/c3cc(C)c4cccnc4c3O)[n+]2C)c1	·	·	·	10µM*	·
O=C(O)C(c1ccccc1)N1C(=O)/C(=C\c2ccc(-c3ccc(Br)cc3)o2)SC1=S (stereo unspecified)	32µM*	·	?	?	·
O=C(O)c1[nH]c2ccccc2c1C(c1ccccc1)c1c(C(=O)O)[nH]c2ccccc12	6%	·	49%	-16%	-9%
Oc1cc(NCCN2CCOCC2)cc2cccnc12	·	·	7%	·	?
CO[C@@H]1COC(=O)C/C=C\[C@@H](C)[C@@H]2C=C[C@H](O)[C@@H](COC(=O)CCC[C@H]1C)O2	2%[12.4 µM]	-2%[11.5 µM]	3%[12.4 µM]	·	·
CC1CCN(C(=O)CSc2c3c(nc4ccc(Cl)cc24)CCCC3)CC1	-1%	·	·	·	·
c1coc(CSSCc2ccco2)c1	·	·	5%	50µM*	-6%
CCC(=O)Nc1ccc(-c2nnc3c4ccccc4c(C)nn23)cc1	-1%	·	·	·	·
CCNc1ccc(Br)cc(C(=O)/C=C/c2ccc(Cl)cc2Cl)c1=O	-23%	-12%	1%	?	18µM*
Cc1noc(C)c1C(=O)N1CCC2(CC1)CN(c1cccc(-c3ccccc3)c1)C2	-4%	i	0%	·	·
C#CCCCO/N=C1/C[C@@H](O)[C@@H](O)[C@@H]2[C@@H]3C(=O)N(Cc4ccccc4)C(=O)[C@H]3CC[C@H]12	-3%[12.4 µM]	i[11.5 µM]	11%[12.4 µM]	·	·
SMILES	BLM helicase inh	RECQ1 helicase	APE1 inh	WRN helicase inh	L3MBTL1 inh
COc1ccccc1CNc1nc(-c2ccc(C(=O)N(C)C)cc2)nc2ccccc12	-3%	-12%	6%	·	·
N#C/C(=C\c1ccc(-c2ccccc2C(=O)O)o1)c1nc2ccccc2[nH]1	-12%	·	5%	56µM*	·
CCOC(=O)C1CCN(c2nc(C)cc(C)c2C#N)CC1	-10%	3%	-4%	-4%[57.1 µM]	19%
O=C(Cn1c(=O)n(CC2CCCO2)c(=O)c2ccccc21)Nc1ccc(F)cc1F (stereo unspecified)	-3%	·	·	·	·
O=C(O)c1cn(C2CC2)c2cc(N3CCN(S(=O)(=O)c4ccc5c(c4)OCCO5)CC3)c(F)cc2c1=O	-11%	i	0%	79µM*	3%
N#CC1=C2SCN(Cc3ccco3)CN2C(=O)CC1c1ccccc1F (stereo unspecified)	-16%	-13%	6%	-6%	·
COc1cccc(CNS(=O)(=O)c2cnc(N)nc2)c1	-2%	·	·	·	·
COc1ccc(-c2c(-c3ccc(OCC(=O)NN)cc3O)n[nH]c2C(F)(F)F)cc1	13µM*	4%	-3%	-7%	-7%
CCCc1nc2c(=O)n(C)c(=O)nc-2n(C)n1	2.8µM*	?	?	-31%	?
CCCCNC(=O)N1CCN(c2ccnc3cc(Cl)ccc23)CC1	1%	·	-12%	50µM*	·
COCCN(C(=O)c1cc2c(s1)CCC2)c1c(N)n(CC(C)C)c(=O)[nH]c1=O	·	·	-7%	45µM*	?
NC(=O)C(=CNc1nc(-c2ccc(Cl)c(Cl)c2)cs1)C(N)=O	?	3.5µM*	0.63µM*	·	-44%
C[C@H](N)C(=O)N[C@@H](CO)C(=O)N[C@H](C(=O)N[C@H](C(=O)N[C@H](C(=O)N[C@@H](CC(N)=O)C(=O)N[C@@H](Cc1ccc(O)cc1)C(=O)N[C@H](C(=O)O)[C@@H](C)O)[C@@H](C)O)[C@@H](C)O)[C@@H](C)O	-3%	-10%	0%	·	·
COc1cc(/C=C2\SC(=S)N(NC(=O)c3cccnc3)C2=O)ccc1O	-4%	25µM*	?	50µM*	·
CCOC(=O)C(=N/O)/C(C)=N/NC(=O)C(=O)Nc1cc(Cl)ccc1Cl	0%	-5%	0%	-4%	25µM*
CN(C)c1ccc(NC2=C(Cl)C(=O)c3ccccc3C2=O)cc1	-19%	i	-3%	-25%	16µM*
Oc1cc(Nc2ccccc2)cc2cccnc12	·	·	2%	·	-10%
C=CCn1c(N)c(C(=O)NCC2CCCO2)c2nc3ccccc3nc21 (stereo unspecified)	5.6µM*	-8%	-2%	-12%	?
